# A selection: hits, their analogues and other compounds. The true share with any hit is near 0.41%.
# RmlC RmlD mix – RmlC/RmlD inhibition, mixture screen; inhibition, % at 5.5 µM; 110,000 compounds, 0.39% hits; AID 1532; RmlC/RmlD coupled enzyme inhibition, 384-well mixture HTS; in the data active means inhibition above about 30%, passing the limit was not always enough; inconclusive means no clear call, values can overlap the other calls
# YopH inh – blocks Yersinia enterocolitica YopH tyrosine phosphatase; 140,000 compounds, 0.16% hits; AID 898; inhibition, % (concentration not given with the values); fluorescence Ex485/Em525; in the data active means inhibition above about 50%
# Numbers stand for hits; n = inactive; u = inconclusive; x = no result given.
SMILES,RmlC RmlD mix,YopH inh
S=c1[nH]nc(-c2ccccc2)n1/N=C/C=C/c1ccco1,x,50.8
CS(=O)(=O)Nc1nnc(SCC(=O)N(c2ccccc2)c2ccccc2)s1,x,n
O=C(Nc1nnc(C(F)(F)F)s1)c1ccc(N2C(=O)C3C4C=CC(C4)C3C2=O)cc1 (centres undefined),n,97.6
CCN1c2ccccc2N(C)C1(C)c1ccccc1 (centres undefined),x,92
C/C(=N\NC(=O)C(=O)Nc1cccc(Cl)c1C)c1ccncc1,x,n
C#CCNC(=O)C1=C[C@H](c2ccc3c(c2)OCO3)[C@@H](CCCO)[C@H](OCC)O1,n,x
CCOC(=O)Oc1ccc2oc(=O)cc(C)c2c1,n,67
O=c1[nH]c(Nc2ccccc2)cc2cc(Br)ccc12,n,x
Cc1oc2c(c1C(=O)c1ccccc1)C(=O)C(=O)c1ccccc1-2,n,89
O=C(O)C1Nc2ccc(C(F)(F)F)cc2C2OCCC12 (centres undefined),n,x
COC1=C(N)C(=O)c2nc(-c3nc(C(=O)O)c(C)c(-c4ccc(OC)c(OC)c4O)c3N)ccc2C1=O,n,101
O=C1NC[C@@H](Cc2cccc3ccccc23)N(CC2(c3ccccc3)CC2)C1=O,n,x
CSc1c(CC(=O)Nc2ccccc2)n(Cc2ccccc2)c2ccccc12,x,n
O=C1C(=O)c2ccc(-c3ccccc3)cc2-c2ccccc21,n,76.7
C[C@@H]1NC(=O)N[C@@H]1CCCCCC(=O)O,n,x
NC(=O)[C@H]1CC2(CC(c3cccc(NC(=O)COc4ccc(Cl)cc4)c3)=NO2)CN1C(=O)Cc1ccc([N+](=O)[O-])cc1 (some centres undefined),n,x
CCOC(=O)c1cccc(NC(=O)c2c(NCc3ccccc3)[nH]c(=O)[nH]c2=O)c1,n,x
CC(C)(C(=O)c1ccccc1)/[N+]([O-])=C/c1ccc(F)cc1,n,n
CN1c2ccccc2N(C)C1(C)c1ccccc1,x,85
O=C(CSc1ncn[nH]1)c1ccc2c(c1)OCO2,n,57
CCOc1cc(C=O)ccc1OS(=O)(=O)c1ccc(NC(C)=O)cc1,x,n
Cc1csc(NC(=O)c2cc3c(s2)-c2ccccc2OC3)n1,n,n
O=C1C=Cc2ccccc2C1=O,n,63
COc1ccc2c(c1)CCc1c(C(=O)N3CCCCCC3)noc1-2,n,n
CN(C1=C(NC(=O)c2ccccc2)C(=O)c2ccccc2C1=O)C1CCS(=O)(=O)C1 (centres undefined),x,65
SMILES,RmlC RmlD mix,YopH inh
Nc1c(Cl)cc(-c2csc(N3CCCC3c3nc4cc(Cl)c(N5CCCCC5)cc4n3CCOCCO)n2)cc1Cl (centres undefined),n,x
COc1ccc(C2C=C(c3ccccc3)Nc3nnnn32)cc1 (centres undefined),n,n
CC(C)(C)N1OC2CC1c1nc3ccccc3n1C2 (centres undefined),n,x
Cc1ccc(S(=O)(=O)n2c3ccc(F)cc3c3nc(C)sc32)cc1,x,n
O=C(/C=C/c1ccc(O)c(O)c1)O[C@H](Cc1ccc(O)c(O)c1)C(=O)O,n,x
COC(=O)c1cc(Cl)c(NC(=O)/C=C/c2ccc(Cl)cc2)cc1OC,n,n
CCOC(=O)N1CCC(N2C(=O)c3ccccc3C2Nc2ccc3c(c2)OCCO3)CC1 (centres undefined),n,n
CCCCc1cc(=O)oc2c(CN(C)C)c(O)c(Cl)cc12,70,n
CN(C(=O)COc1ccc(C(C)(C)C)cc1)C1CCS(=O)(=O)C1 (centres undefined),n,53.6
Oc1ccc(C=Nc2ccc3ncccc3c2)c(O)c1,n,72
[O-]/[N+](=C\c1ccc(F)cc1)c1ccccc1,n,59.1
CC1(C)Cc2c(sc3nc(-c4ccccc4)oc(=O)c23)CO1,x,n
O=C(NCCN1CCOCC1)c1ccncc1,n,n
Clc1ccc(/C=N/c2c(-c3ccco3)nc3ccccn23)cc1,n,n
Cc1ccc(S(=O)(=O)/N=C(\Nc2cc(C)on2)c2ccc(Cl)cc2)cc1,x,n
OCC[C@@H]1C[C@H](O)[C@@H](O)[C@@]2(CCCO2)O1,n,x
COc1cc(C(=O)NCC(=O)N/N=C(/C)c2cccs2)cc(OC)c1OC,x,n
O=C(O)c1ccc(NC2=C(N3CCOCC3)C(=O)c3ccccc3C2=O)cc1,x,76
CCOC(=O)C1=C(C)N[C@@]2(O)c3ccccc3C(=O)[C@@]12O,n,n
CCOc1cc(CNc2ccc(N3CCCC3)cc2)cc(Cl)c1OC,x,74
COc1ccc(-c2nc(C#N)c(NCC3CCCO3)o2)cc1OC (centres undefined),42.0,n
CCc1cc(=O)oc2c(CN3CCCC3)c(O)c(Cl)cc12,90,n
O=C1C(=O)c2c(C(=O)c3ccccc3)coc2-c2ccccc21,n,75
Nc1nc(NC(=O)c2ccccc2)nn1-c1ccccc1,x,n
Cn1c(=O)c2c(nc(N/N=C/c3ccc(OC(=O)c4ccco4)cc3)n2Cc2ccccc2)n(C)c1=O,x,n
SMILES,RmlC RmlD mix,YopH inh
N#Cc1c(N2CCCC2)nc(N)c2c(N)nc(N3CCCC3)cc12,n,101.3
CC(=C\c1ccco1)/C=C(\C#N)C(=O)NCCc1c[nH]c2ccccc12,x,n
S=c1[nH]nc(-c2ccco2)n1/N=C/C=C/c1ccccc1,x,n
CN(C)CCCNc1oc(-c2ccccc2)nc1C#N,n,n
Cc1ccc(CNC(=O)C2CC3Cn4c(nc5cc(Cl)c(Cl)cc54)C3N2C)o1 (centres undefined),n,x
Cc1ccc(NC2=C(N3CCOCC3)C(=O)c3ccccc3C2=O)cc1,n,89
Cc1ccc(NCN2C(=O)C3CC=C(Cl)CC3C2=O)cc1 (centres undefined),n,n
O=C(NC1(O)C(=O)c2ccccc2C1=O)c1ccccc1,n,102.1
COC(=O)C1C(=O)CC(C)(O)C(C(=O)OC)C1/C=C/c1ccccc1 (centres undefined),n,n
Cc1ccc(C(=O)NNC(=O)CCN2C(=O)C3CCCCC3C2=O)cc1 (centres undefined),x,n
Cc1cc(NS(=O)(=O)c2ccc(NC(=S)NC(=O)c3ccc(C(C)(C)C)cc3)cc2)no1,x,n
COCCCn1c2nc3ccccc3nc2c2c(=O)n(Cc3ccccc3Cl)cnc21,75,x
O=C(NCNC(=O)c1ccccc1)c1ccccc1,n,n
CC(=O)N(C)C1=C(N2CCOCC2)C(=O)c2ccccc2C1=O,n,n
COC(=O)c1cc(NS(=O)(=O)c2ccc(N3CCC(C)CC3)c([N+](=O)[O-])c2)cc(C(=O)OC)c1,x,n
Cc1ccc(C2=Nc3ccccc3N=C(c3ccc([N+](=O)[O-])cc3)C2)c(O)c1,x,n
O=C(Nc1nc2ccc(Cl)cc2s1)[C@@H]1CCCN1C(=O)c1cccs1,x,n
Oc1ccc(C=Nc2cccc3ncccc23)c(O)c1,n,n
COc1ccc(-c2ncncc2-c2csc(C)n2)c(O)c1OC,n,n
COCc1nnc(NC(=O)c2cc(OC)c(OC)cc2[N+](=O)[O-])s1,x,n
CSc1nsc(/C=C/Nc2ccc(Cl)cc2)c1C#N,n,56
CC(NC(=O)/C(=C/c1cccc([N+](=O)[O-])c1)NC(=O)c1ccco1)C(=O)O (centres undefined),x,n
O=C(NCc1cccc(C(F)(F)F)c1)C1CC(c2ccc(C(F)(F)F)cc2)=NO1 (centres undefined),n,x
COc1ccc(-c2nnc(SCC(=O)Nc3cc(S(=O)(=O)N4CCCCC4)ccc3Cl)n2N)cc1,x,n
O=C1C=C(NCCN2CCOCC2)C(=O)c2cnccc21,n,101
SMILES,RmlC RmlD mix,YopH inh
COc1ccc(-c2ccc3oc(-c4ccc(OC)cc4)c(C#CCCO)c3c2)cc1,n,x
CCCc1nnc(NC(=O)c2ccc(N3C(=O)C4C5C=CC(C5)C4C3=O)cc2)s1 (centres undefined),n,n
CCCCn1c(N)c(NCCC(C)C)c(=O)[nH]c1=O,x,52.3
Cc1ccc(-c2cc(=O)[nH]c3ccccc23)cc1,n,n
CCc1c(C)c2cc(Cl)c(O)c(CN3CCCCC3)c2oc1=O,n,n
CC1(C)Cc2nc(N3CCOCC3)c(C#N)cc2CO1,n,n
COc1ccc(-c2oc3ncn4nc(Cc5ccccc5)nc4c3c2-c2ccc(OC)cc2)cc1,n,n
